Reference: PubChem BioAssay AID686978 (National Center for Advancing Translational Sciences (NCATS), 2013)
About 64,000 (15%) of roughly 420,000 compounds were called active. Roughly 27% stayed inconclusive and do not appear here. Calls come from the whole dose curve; as a rule, active = well fitted inhibition curve with a large enough effect; inconclusive = small, poorly fitted or top-dose-only effect; inactive = flat fitted curve, though single readings scatter. Not all results are given here.

Assay: qHTS for Inhibitors of human tyrosyl-DNA phosphodiesterase 1 (TDP1): qHTS in cells in absence of CPT; note: nearly all actives have a fitted effect of over 55% in size
Details: DT40 Tdp1-/- hTDP1 cells, no CPT, ATP luminescence, 48 h; activity change, negative = growth inhibition: at 46.2 µM (top of the series)
In short: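 DT40 Tdp1-/-;hTDP1 cells, no CPT (DMSO vehicle only), 400 cells/well; compounds pin-transferred; ≥48 hr, 37 °C; CellTiter-Glo 30 min RT dark, luminescence read.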
% is set by controls: 0 for no effect and ±100 for the full control effect; potency is the fitted concentration of half-maximal effect.

Row | SMILES | activity change, negative = growth inhibition | Potency
1 | COc1ccc(C2=NN(C(C)=O)C(c3ccccc3)C2)cc1 (configuration not stated) | -9.61% (inactive) | –
2 | CS(=O)c1ccc(/C=C2\C=Cc3ccccc32)cc1 (configuration not stated) | – | 20 µM (active)
3 | COc1ccc(CCC(=O)N2CCN(S(=O)(=O)c3ccc(OC)cc3)CC2)cc1 | -32.4% (inactive) | –
4 | COc1cc(OC)cc(C(=O)NNC(=O)CCOc2ccccc2OC)c1 | 17.1% (inactive) | –
5 | CC(C)(CNC(=O)Cc1ccc(Cl)cc1Cl)N1CCOCC1 | 3.47% (inactive) | –
6 | COc1ccccc1Cn1c(=S)[nH]c2cc(C(=O)N3CCN(C)CC3)ccc2c1=O | -26.3% (inactive) | –
7 | O=[N+]([O-])c1cc(C(F)(F)F)ccc1NN=C1CCCC1 | -18% (inactive) | –
8 | CSc1nsc(SC)c1NC(=O)OC1CCCCC1 | -24.9% (inactive) | –
9 | CS(=O)(=O)N1CCC2(CC1)CN(Cc1cc(C(F)(F)F)cc(C(F)(F)F)c1)C2 | 0.577% (inactive) | –
10 | COc1ccccc1CNC(=O)CCCNS(=O)(=O)c1cccc2nsnc12 | -2.92% (inactive) | –
11 | CCN(C(=O)COC(=O)c1cc(S(=O)(=O)N2CCc3ccccc32)ccc1OC)C1CCS(=O)(=O)C1 (configuration not stated) | 0.801% (inactive) | –
12 | COC(=O)Cc1[nH]n(-c2nc3ccccc3s2)c(=O)c1C(C)=Nc1ccc(OC)cc1 | – | 3.26 µM (active)
13 | CC(=O)c1ccc(NC(=O)C2CCN(S(=O)(=O)c3c(C)noc3/C=C/c3ccc(C)cc3)CC2)cc1 | -14.2% (inactive) | –
14 | Cc1ccc(S(=O)(=O)N2CC(=O)Nc3ccccc32)cc1C | -3.91% (inactive) | –
15 | CN(C)CCOc1ccc(Cl)cc1C(C)(C)C | -29% (inactive) | –
16 | O=[n+]1c2c(n([O-])c3cc(Br)ccc31)CCC2 | -2.65% (inactive) | –
17 | CCC(C(=O)NCCC(C)C)N(Cc1ccccc1Cl)C(=O)c1snc(C(N)=O)c1N (configuration not stated) | -14.3% (inactive) | –
18 | COC(=O)c1scc(S(=O)(=O)C(C)(C)C)c1-n1cccc1 | -14.6% (inactive) | –
19 | CCCN(CCC)S(=O)(=O)c1ccc(C(=O)Nc2sc3c(c2C(=O)OC)CCN(CC)C3)cc1 | – | 20.6 µM (active)
20 | CCOC(=O)CN1C(=O)C(=O)c2cc(C)ccc21 | – | 14.6 µM (active)
21 | O=C(NCc1cccs1)C1CCN(S(=O)(=O)c2ccc3c(c2)OCCO3)CC1 | -23.7% (inactive) | –
22 | Cc1cccc(NC(=O)c2ccccc2NC(=O)C(C)(C)C)n1 | -13.1% (inactive) | –
23 | Cc1nn(CC(=O)NCCc2ccccc2)c(=O)c2cc3occc3n12 | 30.7% (inactive) | –
24 | Cc1ccccc1CN1C[C@@H]2C[C@@H](c3ccc4nsnc4c3)N3CCC[C@@]23C1=O | – | 20.6 µM (active)
25 | Cc1oc2c(C)c3oc(=O)c(CC(=O)N[C@@H](CC(C)C)C(=O)N[C@@H](Cc4ccccc4)C(=O)O)c(C)c3cc2c1C | 4.05% (inactive) | –
26 | CCCNC(=O)c1c(Cl)cnn1-c1ccc(C)cc1 | -16% (inactive) | –
27 | COC(=O)C1CCN(C(=O)NC2CC(=O)N(c3ccc4c(c3)OCCO4)C2)CC1 (configuration not stated) | 0.284% (inactive) | –
